Drawing on PubChem BioAssay (NCI), this text covers growth for 8 compounds.

The structures appear in SMILES notation. The panel holds about 83,000 compounds, 20% with a hit somewhere; the sample as a whole holds those more often.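 The test compound was applied at a single concentration to cells in 96-well plates for 48 hours, and percent growth was recorded.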 Unmarked numbers belong to inactive results. Calls of active or inactive are those of the source. Rule for the calls: active = growth percent below 10; inactive = the rest.

Among the test systems are DU-145 prostate; K-562 leukemia; MALME-3M melanoma; MDA-MB-231 breast; RXF 393 renal; SF-268 CNS; SF-295 CNS; UACC-257 melanoma; M14 melanoma; HCT-15 colon; HT29 colon; SNB-75 CNS; SNB-19 CNS; U251 CNS; PC-3 prostate; SK-MEL-5 melanoma; UACC-62 melanoma; LOX IMVI melanoma; SK-MEL-28 melanoma.
Assay in all cases: NCI-60 one-dose screen, 48 h (100 = growth as untreated, 0 = no growth, -100 = all killed)
Settings in all cases: 10 µM unless noted

As to `c1ccc2sc(SCCCn3ccnc3)nc2c1`, the growth in the assay with DU-145 prostate is 101%; in the assay on K-562 leukemia, 103%; in the assay on MALME-3M melanoma, 96.1%; with MDA-MB-231 breast it was 89.6%; with RXF 393 renal, 95.2%; with SF-268 CNS it was 98.4%. The growth in the assay on SF-295 CNS is 97.4%; in the assay on UACC-257 melanoma, 87.3%; in the assay on M14 melanoma, 102%; with HCT-15 colon it was 98.3%; in the assay on HT29 colon, 67%; in the assay with SNB-75 CNS it was 117%. In addition, the growth is 94% in the assay on SNB-19 CNS; 88.2% in the assay with U251 CNS; 80.1% in the assay on PC-3 prostate; 92.1% with SK-MEL-5 melanoma; 87.8% with UACC-62 melanoma; 96.5% in the assay with LOX IMVI melanoma. Also, the growth in the assay with SK-MEL-28 melanoma was 109%.
Take `CCN(CC)CCC(=O)c1ccc(OC)c2ccccc12`: the growth in the assay with DU-145 prostate is 116%; in the assay on K-562 leukemia it was 43.9%; in the assay on MALME-3M melanoma, 104%; in the assay on MDA-MB-231 breast it was 110%; in the assay on RXF 393 renal, 81.8%; in the assay with SF-268 CNS, 110%. Besides, the growth in the assay with SF-295 CNS is 99.6%; in the assay on UACC-257 melanoma, 89.4%; in the assay on M14 melanoma, 90.1%; with HCT-15 colon, 107%; with HT29 colon, 109%; in the assay with SNB-75 CNS it was 89.1%. Also, the growth is 87% in the assay with SNB-19 CNS; 95.4% in the assay on U251 CNS; 102% in the assay on PC-3 prostate; 107% with SK-MEL-5 melanoma; 90.6% in the assay with UACC-62 melanoma; 86.8% in the assay with LOX IMVI melanoma. In the assay with SK-MEL-28 melanoma, the growth is 122%.
Turning to `NC(=S)N/N=C/c1ccc(OCc2ccccc2)cc1`, the growth with DU-145 prostate was 85.3%; with K-562 leukemia it was 43.7%; in the assay on MALME-3M melanoma, 56.2%; in the assay on MDA-MB-231 breast, 69.9%; in the assay with RXF 393 renal it was 52.4%; with SF-268 CNS it was 80.9%. The growth in the assay with SF-295 CNS is 96%; with UACC-257 melanoma, 60.7%; with M14 melanoma, 71.6%; in the assay on HCT-15 colon, 47.8%; in the assay on HT29 colon, 47.7%; with SNB-75 CNS it was 67.8%. For the same compound, the growth in the assay on SNB-19 CNS was 73.1%; with U251 CNS it was 71.8%; in the assay on PC-3 prostate, 64.2%; in the assay on SK-MEL-5 melanoma it was 86.4%; in the assay on UACC-62 melanoma it was 61.8%; in the assay with LOX IMVI melanoma it was 82.1%. The growth in the assay with SK-MEL-28 melanoma is 80%.
On to `COc1ccccc1-c1ccc2c(N)c(C(=O)c3ccc4c(c3)OCO4)sc2n1`, for which the growth in the assay with DU-145 prostate is 90.5%; with K-562 leukemia, 14.4%; in the assay with MALME-3M melanoma, 48.2%; with MDA-MB-231 breast, 51.8%; with RXF 393 renal it was 75.3%; with SF-268 CNS, 84.3%. Also, the growth in the assay on SF-295 CNS is 63.9%; with UACC-257 melanoma, 81.4%; in the assay with M14 melanoma it was 46.6%; in the assay with HCT-15 colon, 38.8%; with HT29 colon, 47%; in the assay on SNB-75 CNS it was 85.1%. The growth with SNB-19 CNS is 82.1%; with U251 CNS, 63.7%; with SK-MEL-5 melanoma it was 56.6%; in the assay on UACC-62 melanoma, 42%; in the assay with LOX IMVI melanoma, 58%; in the assay with SK-MEL-28 melanoma, 71.3%.
In the case of `CCOC(=O)c1c2c(n3ccc(NC(=O)CCN4CCCCC4)cc13)C(=O)c1ncccc1C2=O`, the growth in the assay on DU-145 prostate is -93.9% (active); with K-562 leukemia, -48.2% (active); with MALME-3M melanoma, -71.7% (active); with MDA-MB-231 breast, -72.9% (active); in the assay with RXF 393 renal, 41.4%; in the assay on SF-268 CNS, 36.6%. Also, the growth was 35.3% in the assay with SF-295 CNS; 21.2% with UACC-257 melanoma; -77.9% (active) in the assay with M14 melanoma; -62.9% (active) in the assay on HCT-15 colon; -61.5% (active) with HT29 colon; 23.9% with SNB-75 CNS. In addition, the growth in the assay on SNB-19 CNS is -42.7% (active); with PC-3 prostate it was 47.3%; in the assay on SK-MEL-5 melanoma, -83.6% (active); in the assay on UACC-62 melanoma, -50.6% (active); in the assay on LOX IMVI melanoma, -63.9% (active); in the assay with SK-MEL-28 melanoma it was -64.7% (active).
Take `NC(N)=Nc1ccc(S(=O)(=O)O)cc1`: the growth was 131% in the assay on DU-145 prostate; 92.2% with K-562 leukemia; 103% in the assay with MALME-3M melanoma; 93.6% with MDA-MB-231 breast; 136% in the assay with RXF 393 renal; 110% with SF-268 CNS. Moreover, the growth in the assay with SF-295 CNS was 117%; with UACC-257 melanoma it was 99.1%; in the assay on M14 melanoma, 110%; with HCT-15 colon it was 102%; with HT29 colon, 111%; in the assay with SNB-75 CNS it was 88.7%. Moreover, the growth in the assay on SNB-19 CNS was 90%; in the assay on U251 CNS, 111%; with PC-3 prostate, 99.1%; in the assay with SK-MEL-5 melanoma it was 101%; with UACC-62 melanoma, 86.9%; in the assay with LOX IMVI melanoma, 96.5%. The growth in the assay with SK-MEL-28 melanoma is 103%.
Take `CCC(c1ccc(O)cc1)C(CC)c1ccc(O)c(F)c1` (centres undefined): the growth with DU-145 prostate was 97.6%; in the assay on K-562 leukemia it was 47.4%; in the assay with MALME-3M melanoma it was 85.2%; with MDA-MB-231 breast, 97.2%; in the assay on RXF 393 renal, 92.6%; with SF-268 CNS it was 82.6%. Moreover, the growth in the assay with SF-295 CNS was 84.9%; with UACC-257 melanoma it was 89%; in the assay with M14 melanoma, 80.5%; in the assay with HCT-15 colon it was 78.2%; in the assay with HT29 colon, 102%; in the assay on SNB-75 CNS, 78.7%. Moreover, the growth was 125% in the assay on SNB-19 CNS; 89.8% in the assay with U251 CNS; 72.1% in the assay on PC-3 prostate; 66.4% in the assay with SK-MEL-5 melanoma; 59.4% in the assay with UACC-62 melanoma; 87.2% in the assay with LOX IMVI melanoma. The growth in the assay with SK-MEL-28 melanoma was 78.9%.
In the case of `COc1cc(-c2c3sc(=O)[nH]c3nc3c2c(=O)[nH]n3C(C)C)cc2c1OCO2`, the growth was 119% with DU-145 prostate; 97.6% with K-562 leukemia; 121% in the assay on MALME-3M melanoma; 101% with MDA-MB-231 breast; 94.5% with RXF 393 renal; 115% with SF-268 CNS. Moreover, the growth in the assay with SF-295 CNS was 83.5%; in the assay on UACC-257 melanoma it was 99.2%; in the assay with M14 melanoma, 114%; with HCT-15 colon, 101%; in the assay on HT29 colon, 103%; with SNB-75 CNS it was 85.2%. Also, the growth was 107% in the assay on SNB-19 CNS; 103% with U251 CNS; 117% in the assay on PC-3 prostate; 96.9% in the assay on SK-MEL-5 melanoma; 105% with UACC-62 melanoma; 99.2% in the assay on SK-MEL-28 melanoma.
